Laboratory results reported in PubChem BioAssay AID488932 (Broad Institute, 2010).
Entries with a potency or affinity are not part of this list. Calls of active or inactive are those of the source.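 The calls were made as follows: active = growth signal falls, with fitted half-maximal dose at most ten times the top valid dose; inconclusive = flat curve with a partial drop, or a poorly fitting curve; inactive = the rest, including compounds that raise signal.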

test: single-agent toxicity toward C. albicans – CaCi-2 strain, no fluconazole, dry powder, set 4, counter-screen for reversing antifungal drug resistance, dose response (AID 488932); settings: C. albicans CaCi-2 (fluconazole-resistant clinical isolate) growth, Alamar Blue, 48 h; series mostly up to 26 µM; activity change, negative = inhibition: at the top concentration

Structure (SMILES) | activity change, negative = inhibition | outcome
O=C(c1ccc(F)cc1)N1CCN(c2ccnc3cc(Cl)ccc23)CC1 | 20.7% (inactive) | 
Cc1cccc(N2CCN(C(=O)c3ccc(Cl)cc3)CC2)n1 | 61.1% (inactive) | 
O=C(c1ccc(Cl)cc1)N1CCCN(c2ccnc3cc(Cl)ccc23)CC1 | 70.2% (inactive) | 
CC1CN(c2ccnc3cc(Cl)ccc23)CCN1C(=O)c1ccc(Cl)cc1 (stereo not drawn) | 36% (inactive) | 
O=C(c1cccs1)N1CCN(c2ccnc3cc(Cl)ccc23)CC1 | -16% [at 12 µM] (inactive) | 
O=C(c1ccc(Cl)nc1)N1CCN(c2ccnc3cc(Cl)ccc23)CC1 | 51% (inactive) | 
O=C(Nc1ccc(C(F)(F)F)cc1)N1CCN(c2ccnc3cc(Cl)ccc23)CC1 | 4.41% (inactive) | 
O=C(c1ccc(Cl)cc1)N1CCN(c2cccc(C(F)(F)F)n2)CC1 | 20.3% (inactive) | 
O=C(c1ccc(Cl)cc1)N1CCN(c2nc3ccccc3o2)CC1 | 16.5% (inactive) | 
O=C(c1ccc(Cl)cc1)N1CCN(c2ccccn2)CC1 |  | inactive
COc1ccc(OC)c2c(C)cc(N3CCN(C(=O)c4ccc(Cl)cc4)CC3)nc12 | -17.5% (inactive) | 
CCCCNC(=O)N1CCN(c2ccnc3cc(Cl)ccc23)CC1 | 28.2% (inactive) | 
O=C(c1ccccc1)N1CCN(c2ccnc3cc(Cl)ccc23)CC1 | 29.6% (inactive) | 
CC(C)CC(=O)N1CCN(c2ccnc3cc(Cl)ccc23)CC1 | 44.8% (inactive) | 
O=C(c1ccc(Cl)cc1)N1CCN(c2ccnc3ccc(Cl)cc23)CC1 | 19% (inactive) | 
O=C(c1ccc(Cl)cc1)C1CCN(c2ccnc3cc(Cl)ccc23)CC1 | 18.3% (inactive) | 
O=C(c1ccc(Cl)c(Cl)c1)N1CCN(c2ccnc3cc(Cl)ccc23)CC1 | 19.6% (inactive) | 
O=C(c1ccc(Cl)cc1)N1CCN(c2ccnc3cc(Cl)ccc23)CC1 |  | inactive
Cc1ccc(N2CCN(C(=O)c3ccc(Cl)cc3)CC2)nn1 | 23.3% (inactive) | 
COc1cccnc1N1CCN(C(=O)c2ccc(Cl)cc2)CC1 | 23.9% (inactive) | 
Cc1ccc(C(=O)N2CCN(c3ccnc4cc(Cl)ccc34)CC2)cc1 | 9.7% (inactive) | 
COc1ccc2c(N3CCN(C(=O)c4ccc(Cl)cc4)CC3)ccnc2c1 | 13.6% (inactive) | 
CCCC(=O)N1CCN(c2ccnc3cc(Cl)ccc23)CC1 | 37% (inactive) | 
